High-throughput results from PubChem.
The full list was thinned out, with hits kept by preference.
Pf Dd2 inh: blocks in vitro growth of P. falciparum Dd2 | P. falciparum Dd2 growth, SYBR Green, 72 h | Potency, µM (highest dose often 28.9 µM), inactives show at the highest dose activity, negative = inhibition, usual class: inhibitors | 4.3% of 120,000 active; active = well fitted inhibition curve with a large enough effect;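 also: plate controls were DMSO vehicle for no effect and reference drug for full effect; nearly all actives have a fitted effect of over 65% in size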
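Infected erythrocytes (Dd2, 0.3% parasitemia, 2.5% hematocrit final) are added to compound in RPMI-1640/Albumax II medium, grown 72 h at 37C in low oxygen, then lysed with saponin/Triton-X containing SYBR Green and read by fluorescence.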
* = called active by the depositor; [ ] = another dose, or the depositor's remark. Potency is read from the fitted curve at half-maximal effect.

For COc1ccc(OC2CN(S(=O)(=O)c3c(C)noc3C)C2)cc1 the results were Pf Dd2 inh 10%.
For COc1cccc(C2C(C(=O)Nc3ccccc3)=C(C)Nc3nnnn32)c1OC (stereo not drawn) the results were Pf Dd2 inh -25%.
For Cc1ccc(C(=O)N2CCC(n3nccc3NC(=O)C3CCOC3)CC2)cc1C (stereo not drawn) the results were Pf Dd2 inh 8%.
`CCn1cc2nc(SCc3cc(C)ccc3C)n(Cc3ccc(C)cc3)c(=O)c2n1` gave Pf Dd2 inh 10µM*.
`O=C(NCC1CCCO1)C1CCN(c2cc(C(F)(F)F)ncn2)CC1` (stereo not drawn) gave Pf Dd2 inh -8%.
Screening CN1C(=O)CN(CCCCOc2ccccc2)C(=O)c2ccccc21 returned Pf Dd2 inh -19%.
For CCOC(=O)c1ccccc1Nc1cc(C)nc2nc(-c3ccco3)nn12 the results were Pf Dd2 inh 10µM*.
For O=C(NCc1ccccc1)c1cc2c(s1)CCN(C(=O)c1ccccc1)C2 the results were Pf Dd2 inh 0%.
For O=C1CC2CCN(Cc3cccc(C(F)(F)F)c3)CC2CCN1 (stereo not drawn) the results were Pf Dd2 inh -10%.
CC1CCN(C(=O)CC(c2ccc(Cl)cc2)c2cn(C)c3ccccc23)CC1 (stereo not drawn) was read as Pf Dd2 inh 7.9µM*.
`Cc1ccccc1S(=O)(=O)N1CCCC(CCC(=O)NCc2ccc(F)cc2)C1` (stereo not drawn) gave Pf Dd2 inh -8%.
For COCCN(CCOC)CC[C@@H]1CC[C@H](O)[C@@H](C(=O)NCc2ccc(OC)cc2)O1 the results were Pf Dd2 inh -21%[44.1 µM].
For CN1CCCC12Cc1ccccc1CN([S+](C)(=O)[O-])C2 (stereo not drawn) the results were Pf Dd2 inh -27%[44.1 µM].
Screening CN(CC1CCOC1)S(=O)(=O)c1ccc(F)cc1 (stereo not drawn) returned Pf Dd2 inh 50%[5.79 µM].
For CN(Cc1cc2ccccc2s1)C(=O)c1cc(CN2CCCC(O)C2)on1 (stereo not drawn) the results were Pf Dd2 inh -19%.
`COc1ccccc1CN1COc2ccc3c(C)cc(=O)oc3c2C1` gave Pf Dd2 inh 7.1µM*.
Cc1ccccc1Cn1c(SCc2ccc(C(=O)N3CCCCC3)cc2)nc2ccncc21 was read as Pf Dd2 inh 7.9µM*.
For O=C(c1ccc2c(c1)OCCO2)N(Cc1cccnc1)c1nc2ccc(Cl)cc2s1 the results were Pf Dd2 inh inactive.
For CNc1ccc(-c2noc([C@@H]3CCCN3Cc3cccc(OC)c3)n2)cn1 the results were Pf Dd2 inh -8%[44.1 µM].
For CCC1CCCCN1C(=O)CSc1nc(-c2ccc(OC)c(OC)c2)cc(C(F)(F)F)n1 (stereo not drawn) the results were Pf Dd2 inh inactive.
For Cc1ccc(CNC(=O)N2CCC(Oc3ccc(-c4noc(C)n4)cc3)C2)cc1 (stereo not drawn) the results were Pf Dd2 inh inactive[5.79 µM].
Screening CC1=C[C@@H](CNC(=O)N2CCOCC2)[C@H](C(C)C)C[C@H]1Cc1nc2ccccc2[nH]1 returned Pf Dd2 inh -8%[44.1 µM].
Screening Cc1noc([C@@H]2CC(F)(F)CN2C(=O)c2cc(C)oc2C)n1 returned Pf Dd2 inh -28%.
CN1CCC(NC[C@H]2O[C@@H](CO)[C@@H](O)[C@H]2N2CCN(c3ncccn3)CC2)CC1 was read as Pf Dd2 inh 5%.
`Cc1ccc(S(=O)(=O)N2CCC(CCC(=O)N3CCN(C)CC3)CC2)cc1` gave Pf Dd2 inh inactive.
Screening O=C(O)c1ccc2c(c1)n(Cc1cccc(F)c1)c(=O)c1ccnn12 returned Pf Dd2 inh inactive.
Screening CC(C)c1nncn1C1CCN(S(=O)(=O)Cc2ccc(Cl)cc2)CC1 returned Pf Dd2 inh -26%.
For CCn1cc(S(=O)(=O)c2cccc(C)c2)c(=O)c2cc(F)c(N3CCCCC3C)cc21 (stereo not drawn) the results were Pf Dd2 inh 26%.
CCC1=C(c2ccc(C)cc2)S(=O)(=O)N=C1N1CCC(C(=O)NCCc2ccc(Cl)cc2)CC1 was read as Pf Dd2 inh 8.9µM*.
`Cc1ncsc1CN1CCCC(c2nc(-c3cccnc3)no2)CCNC(=O)CC1` (stereo not drawn) gave Pf Dd2 inh inactive.
COCC1CN(C)CC12CCN(Cc1ccncc1F)CC2 (stereo not drawn) was read as Pf Dd2 inh 19%.
`CC(=O)Nc1ccc(C(=O)NC[C@@H]2C=C(C)[C@H](CC(=O)NCCN3CCOCC3)C[C@H]2C(C)C)cc1` gave Pf Dd2 inh -18%.
CN1C(=O)CC[C@]2(C(=O)NCc3cc(F)ccc3F)CCCC[C@@H]12 was read as Pf Dd2 inh 8%.
Screening COCCNC(=O)c1cc(-c2ccc(OC)cc2)nc2c1c(C1CCNC1)nn2C (stereo not drawn) returned Pf Dd2 inh -28%.
`O[C@@H]1CCN(Cc2nc(C3(O)CCN(CC4CCCCC4)CC3)cs2)C1` gave Pf Dd2 inh inactive.
COc1ccc(C2=NOC3(CCN(Cc4ccc(F)cc4)C3)C2)cc1 (stereo not drawn) was read as Pf Dd2 inh 4µM*.
`CCN(CC)CC(C)CNC(=O)c1cc(-c2ccc(Br)s2)nc2ccccc12` (stereo not drawn) gave Pf Dd2 inh 11µM*.
COc1ccccc1-c1nnc([C@H]2CCN(Cc3cccnc3)C2)o1 was read as Pf Dd2 inh 13µM*.
For CN1Cc2nc(Nc3ccc(C(F)(F)F)cc3)ccc2OCC1=O the results were Pf Dd2 inh inactive.
For CC1CCc2c(cc(-c3ccccc3)n2-c2ccc(C(=O)NC(C)C)cc2)C1 (stereo not drawn) the results were Pf Dd2 inh inactive.
Screening COc1ccc(NC(=O)Cn2c(=O)n(Cc3nc(C)no3)c(=O)c3cc4c(cc32)OCO4)cc1OC returned Pf Dd2 inh -8%.
Screening COc1ccccc1N1CCN(C2CCCN(Cc3nc(C(N)=O)no3)C2)CC1 (stereo not drawn) returned Pf Dd2 inh -21%.
COc1ccc(CNC(=O)c2ccc3c(c2)N(Cc2ccccc2)CCS3)cc1 was read as Pf Dd2 inh -6%.
`c1cc(-c2cc3c(ccn3Cc3ccncc3)c(N3CCOCC3)n2)cc(N2CCOCC2)c1` gave Pf Dd2 inh inactive.
For COc1ccc(C2(C(=O)NCC(=O)N3CCCCCNC(=O)CC3c3ccccc3)CC2)cc1 (stereo not drawn) the results were Pf Dd2 inh -2%.
Screening CCN(CC)C(=O)[C@@H]1CCC[C@@H](NC(=O)c2cc(C)on2)CN(C)C(=O)C1 returned Pf Dd2 inh -10%[44.1 µM].
For CCOC(=O)c1cc(-c2ccc(OC)cc2)n(CCC(=O)NCc2ccc(OC)cc2)c1C the results were Pf Dd2 inh 4µM*.
Screening Cc1nnc2n1C(C)CN(C(=O)CCCn1nnc(-c3ccc(F)cc3)n1)C2 (stereo not drawn) returned Pf Dd2 inh -5%.
CCC(C)NC(=O)c1ccc2c(c1)N(Cc1ccccc1)C(=O)c1ccccc1S2(=O)=O (stereo not drawn) was read as Pf Dd2 inh 3.2µM*.
For O=C(COCC1CCCCO1)N1CCn2nc(Cc3ccccc3)cc2C1 (stereo not drawn) the results were Pf Dd2 inh -4%.
O=C([C@@H]1C[C@H](F)CN1S(=O)(=O)c1cccc(F)c1)N1CCCCC1 was read as Pf Dd2 inh 4%.
For Cc1ccc(NC(=O)c2cc3nc(-c4ccccc4)cc(-c4ccccc4)n3n2)cc1 the results were Pf Dd2 inh 45%.
